Shown is part of a subset that was picked to be rich in hits.
FECH inh: blocks human mitochondrial ferrochelatase activity; 20,000 compounds, 3.3% hits; AID 1671448; calls only at 10 µM (by protocol); P22830; purified FECH, Ni-mesoporphyrin absorbance 550 nm;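 active = enzyme reaction rate more than 3 SD below the solvent-only control wells on the same plate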;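 note: lower slope than DMSO wells means FECH inhibition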
Target sequence (P22830 whole entry, looked up): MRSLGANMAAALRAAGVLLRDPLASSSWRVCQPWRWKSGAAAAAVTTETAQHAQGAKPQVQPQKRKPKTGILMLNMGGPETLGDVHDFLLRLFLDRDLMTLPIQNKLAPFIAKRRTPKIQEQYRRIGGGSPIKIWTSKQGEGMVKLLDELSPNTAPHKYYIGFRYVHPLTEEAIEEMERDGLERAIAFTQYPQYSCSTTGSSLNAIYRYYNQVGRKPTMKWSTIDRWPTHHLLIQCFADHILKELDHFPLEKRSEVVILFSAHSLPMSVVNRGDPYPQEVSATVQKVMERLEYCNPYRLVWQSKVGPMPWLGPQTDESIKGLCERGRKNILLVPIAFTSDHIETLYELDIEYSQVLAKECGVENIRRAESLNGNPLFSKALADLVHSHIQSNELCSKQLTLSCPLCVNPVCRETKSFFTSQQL
Each line names hits and unclear results; the compound was inactive in the other large screens.

CCc1ccc(-c2noc3c(=O)n(CCC(=O)Nc4ccc(S(N)(=O)=O)cc4)cnc23)cc1	none
Cc1ccc(C)c(NC(=O)CN2CCCN(Cc3cccc(F)c3)S2(=O)=O)c1	none
CCCCOC(=O)c1ccc(NC(=O)Cc2csc(NC(=O)Nc3ccccc3OC)n2)cc1	none
Cc1cccc(CN2CCCN(CC(=O)Nc3cc(Cl)ccc3C)S2(=O)=O)c1	FECH inh active
Cc1ccc(Nc2cc(C)nc(Nc3ccc(NC(=O)c4ccc(Cl)cc4)cc3)n2)cc1	none
COC(=O)c1ccc(NC(=O)CSc2ncnc3nc(N(C)C)sc23)cc1	none
CCc1c(C)nc2ncnn2c1Sc1ccc(NC(=O)c2ccccc2Br)cc1	none
Cc1ccc(CN2CCCN(Cc3c(C)cc(C)cc3C)S2(=O)=O)cc1	none
c1ccc(CN(Cc2nccs2)Cc2cccn2-c2ncccn2)cc1	none
COc1ccc(Cc2noc(Cn3cc4c(n3)CCC4)n2)cc1OC	none
CC(=O)N1CCSc2ccc(S(=O)(=O)Nc3ccc(S(N)(=O)=O)cc3)cc21	none
Cc1cc(C)cc(Oc2cc(SCC(=O)Nc3ccccc3C)ncn2)c1	FECH inh active
Cc1c(CN2CCCC(c3ccn[nH]3)C2)[nH]c2ccc(F)cc12 (centres undefined)	none
Cc1ccc(CNC(=O)c2nc3ccccc3n(C)c2=O)cc1	FECH inh active
NS(=O)(=O)c1ccc(NC(=O)c2cc(-c3ccc(Cl)cc3)on2)cc1	FECH inh active
Cc1ccccc1NCc1cc(=O)n2[nH]c(-c3ccc(C(C)(C)C)cc3)nc2n1	FECH inh active
CCn1nc(C)c(C(=O)NCc2cc(-c3ccc(C)cc3)on2)c1C	none
Cc1nc2nc(C3CC3)[nH]n2c(=O)c1NC(=O)Nc1ccc(Cl)cc1	none
O=C(Cc1ccc(Cl)cc1)NCCn1c(CCc2ccccc2)nc2cccnc21	none
Cc1ccc(NCc2cc(=O)n3[nH]c(-c4ccc(C(C)(C)C)cc4)nc3n2)cc1Cl	none
COc1cc(Cl)cc2c1OC=CC(C(=O)Nc1ccc(S(N)(=O)=O)cc1)=C2	FECH inh active
Cc1ccc2cc(CN3CCCOCC3)c(=O)[nH]c2c1	none
CCCc1c(C)nc2ncnn2c1Sc1ccc(NC(C)=O)cc1	none
COC(=O)[C@@H](NC(=O)N(Cc1ccncc1)C1CCN(C)CC1)C(C)C	none
COC(=O)c1c(NC(=O)c2ccco2)sc2c1CCN(C(C)C)C2	none
COc1ccc(C2C=C(c3ccc(Cl)cc3)Nc3nc(NC(C)=O)nn32)cc1 (centres undefined)	none
O=C(Nc1nc2n(n1)C(c1ccc(F)cc1)C=C(c1ccc(Cl)cc1)N2)c1ccc(F)cc1 (centres undefined)	none
C=CCNc1nc(Nc2ccc(OC)cc2)c2cnn(-c3ccccc3)c2n1	none
NS(=O)(=O)c1ccc(NC(=O)c2nn(-c3cccc(Cl)c3)ccc2=O)cc1	none
Cc1ccc(NC(=O)CN2CCCN(Cc3cccc(Cl)c3)S2(=O)=O)c(Cl)c1	FECH inh active
Cc1ccc2[nH]c(CCCNC(=O)c3ccc(=O)[nH]c3)nc2c1C	none
CCc1cc(Sc2ccc(NC(=O)Nc3ccccc3C)cc2)n2nc(C)nc2n1	none
CCCc1c(C)nc2ncnn2c1Sc1ccc(NC(=O)c2ccc(F)cc2)cc1	none
Cc1oc(-c2ccccc2Cl)cc1C(=O)NCCN1CCNC1=O	none
CC(Cn1cnc2ccccc2c1=O)NCc1ccc2nsnc2c1 (centres undefined)	none
Cc1nc(SCc2nc(-c3ccc(OC(C)C)cc3)oc2C)[nH]c(=O)c1Cc1ccccc1	none
Cc1ccc(C2=CC(c3ccc(Cl)cc3)n3nc(NC(=O)c4ccc(F)cc4)nc3N2)cc1 (centres undefined)	FECH inh active
OCC(Nc1nc(-c2ccccn2)nc2c1CCNC2)c1ccc(F)cc1 (centres undefined)	none
Cc1ccc(CN(C(=O)c2ccc(-n3cnnc3)cc2)C2CC2)s1	none
CC(C)(C)c1ccc(-c2nc3nc(CNc4ccccc4)cc(=O)n3[nH]2)cc1	FECH inh active
Cc1ccc(C(=O)Nc2cc(C)nn2-c2ncnc3c2cnn3-c2cccc(C)c2C)cc1	FECH inh active
Cc1cccc(CN2CCCN(CC(=O)Nc3ccc(C)cc3C)S2(=O)=O)c1	FECH inh active
Cc1c(Cl)cccc1NCc1cc(=O)n2[nH]c(NCc3ccc(F)cc3)nc2n1	none
CC1CCCCN1CCCNC(=O)C1CCN(c2ncnc3c2nc2n3CCCCC2)CC1 (centres undefined)	none
COCC(=O)N[C@H]1C[C@@H](C(=O)NCc2ccc3c(c2)OCO3)N(C)C1	none
COc1ccc(-c2cc(C(=O)NCc3ccc(F)cc3)[nH]n2)cc1S(N)(=O)=O	none
CC(C)NS(=O)(=O)c1cc(C(=O)N2CCCC2)cs1	none
Cc1nc2nc[nH]n2c(=O)c1NC(=O)NCc1ccc(F)cc1	none
COCCNC(=O)C1(C)Cn2c(cc3ccsc32)C(=O)N1Cc1ccccc1OC (centres undefined)	none
Cc1cc(C)c(NC(=O)CN2C(=O)CCc3cc(S(=O)(=O)N4CCCC4)ccc32)c(C)c1	none
COc1ccc(CNc2nc3nc(CNc4cccc(OC)c4)cc(=O)n3[nH]2)cc1	none
Cn1cnnc1CCNC(=O)CSCc1ccccc1Cl	none
Cc1ccccc1-c1cc(N2CCN(C(=O)NCCc3ccccc3)CC2)ncn1	none
CC1=CC(c2ccccc2)n2nc(NC(=O)c3ccc(F)cc3)nc2N1 (centres undefined)	none
Cc1cc(C)c(NC(=O)CN2CCN(Cc3ccc(F)cc3)S2(=O)=O)c(C)c1	FECH inh active
Cc1oc(-c2ccccc2Cl)cc1C(=O)NCCc1cnc[nH]1	FECH inh active
CCCc1c(C)nc2ncnn2c1Sc1ccc(NC(=O)c2ccccc2OCC)cc1	FECH inh active
CC(c1cccc(-c2cccc3c(N)ccnc23)c1)N(C)C (centres undefined)	FECH inh active
CCOc1ccccc1N(Cc1nc2nc(C)cc(=O)n2[nH]1)C(=O)c1ccccc1F	none
Cc1cc(C)n(CCNC(=O)c2cccc3ccnn23)c(=O)n1	none
CNc1nc(N2CC[C@@H](c3ccc4ccccc4c3)[C@H](O)C2)ncc1F	none
Cc1ccc(C)c(NC(=O)CN2CCN(Cc3ccccc3C)S2(=O)=O)c1	none
Cc1cccc(NS(=O)(=O)c2ccc(N3C(=O)CCS3(=O)=O)cc2)c1	none
COc1ccc(NCc2cc(=O)n3[nH]c(NCc4ccccc4Cl)nc3n2)cc1	none
CC(=O)Nc1cccc(-c2ccc3[nH]ncc3c2)c1	none
Cc1cc(N2[C@@H]3CC[C@H]2CC(O)C3)nc(N2CCOCC2)n1 (some centres undefined)	none
CN(Cc1ccc2ncccc2c1)C(=O)[C@@H]1C[C@H](N)CN1C	none
O=C(CCCn1nnc(-c2ccc(F)cc2)n1)Nc1cnc2n1CCCC2	none
CC(=O)N1c2ccc(S(=O)(=O)N3CCCCC3)cc2CC1C(=O)NCCCN1CCCC1 (centres undefined)	none
O=C(CN1c2ccc(Br)cc2-c2ccccc2S1(=O)=O)NCc1cccnc1	FECH inh active
C=CCn1cc(CN(C)Cc2cnn(-c3cccc(C)c3)c2)c(C)n1	none
Nc1cnc(-n2cnc3ccccc32)cn1	none
COc1ccc(C(=O)Nc2nc3n(n2)C(c2ccc(Cl)cc2)C=C(c2ccccc2)N3)cc1 (centres undefined)	none
Cc1ccc(C2=CC(c3ccc(Cl)cc3)n3nc(NC(=O)c4cccc(C)c4)nc3N2)cc1 (centres undefined)	none
COc1ccccc1NC(=O)CN1CCCN(Cc2ccc(Cl)cc2)S1(=O)=O	none
Cn1cc(CN(Cc2cc3cc4c(cc3[nH]c2=O)OCO4)C2CC2)cn1	none
NS(=O)(=O)c1ccc(NC(=O)c2noc3c2CCCC3)cc1	none
CCCN1CCN(C(=O)CN2C(=O)C3CCCCN3c3ccc(C(=O)N(C)C)cc32)CC1 (centres undefined)	none
Cc1cc(C)c(NC(=O)CN2CCCN(Cc3ccccc3)S2(=O)=O)c(C)c1	none
CCn1c(=O)n(Cc2ccncc2)c(=O)c2cnc(-c3ccc(OC)cc3)nc21	FECH inh active
CCOc1ccccc1NCc1nc2nc(C(C)C)cc(=O)n2[nH]1	none

Screens: PubChem, Corson Lab, School of Medicine, Indiana University
